# Screening data (PubChem BioAssay)
# Rab9 prom act: Rab9 promoter activation. Huh7 Rab9 promoter-luciferase reporter, luminescence, 24 h. Potency, µM (series often up to 9.22 µM), actives largely listed as activators. 320,000 tested, 2.8% active. AID 485297; also: nearly all actives have a fitted effect of over 60% in size
#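 Stable Rab9-luc Huh7, 1500 cells/well, 2 h settle; cmpd in DMSO, 24 h, 37 °C/5% CO2; luciferase reagent 10 min RT; luminescence.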
# ELG1 DNA repair: blocks ELG1-dependent DNA repair in HEK293T cells. HEK293T ELG1-luciferase reporter, luminescence, 16 h; DNA damage induced by 5-fluorouridine. Potency, µM (highest dose often 46.1 µM), usual class: inhibitors. 330,000 tested, 2.3% active. AID 504467; also: nearly all actives have a fitted effect of over 55% in size
#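 Step one: seed 2,000 cells per well. Step two: pin-transfer compound or DMSO alongside 5-fluorouridine. Step three: incubate 16 hr, 37 °C, 5% CO2. Step four: add ONE-Glo, wait 30 min, read luminescence.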
# ELG1 genotoxic: inducers of genotoxicity in HEK293T ELG1-luciferase cells; Potency, µM (top dose mostly 46 µM), hits mostly activators; HEK293T ELG1-luciferase reporter, luminescence, 16 h; 330,000 tested, 1.3% active; also: nearly all actives have a fitted effect of over 60% in size
#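 16 hr compound incubation (37 °C, 5% CO2) of HEK293T cells carrying luciferase-tagged ELG1; luciferase then measured by ONE-Glo luminescence after 30 min at RT.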
# FLuc counter: firefly luciferase modulation, counter-screen for miR-21 project | P08659 | purified FLuc, Km substrates, luminescence inhibition | Potency, µM (titrated, usually from 57.5 µM), most hits filed as inhibitors | 360,000 tested, 6.9% active; also: nearly all actives have a fitted effect of over 55% in size
# Target sequence (P08659 whole entry, looked up): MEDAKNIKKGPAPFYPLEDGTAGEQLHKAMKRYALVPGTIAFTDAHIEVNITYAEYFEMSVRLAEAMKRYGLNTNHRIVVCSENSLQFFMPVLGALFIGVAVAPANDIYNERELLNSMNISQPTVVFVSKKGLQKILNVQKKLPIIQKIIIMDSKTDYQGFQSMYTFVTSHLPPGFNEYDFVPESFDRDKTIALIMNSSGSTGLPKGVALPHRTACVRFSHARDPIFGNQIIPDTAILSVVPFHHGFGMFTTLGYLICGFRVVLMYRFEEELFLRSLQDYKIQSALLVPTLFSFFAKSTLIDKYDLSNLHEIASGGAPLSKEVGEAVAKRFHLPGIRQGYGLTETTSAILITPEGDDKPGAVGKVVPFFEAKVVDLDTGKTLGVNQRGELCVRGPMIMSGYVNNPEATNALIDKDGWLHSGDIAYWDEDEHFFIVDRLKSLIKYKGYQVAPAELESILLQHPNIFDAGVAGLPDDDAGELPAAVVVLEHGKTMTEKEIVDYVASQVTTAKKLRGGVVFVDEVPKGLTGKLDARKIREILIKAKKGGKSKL
#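 Biochemical qHTS of compounds, final roughly 60 µM downward over six points, against 10 nM purified firefly luciferase using Km concentrations of substrates (10 uM D-luciferin, 10 uM ATP) in Tris acetate pH 7.5 buffer; luminescence output.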
# SMN2 splice enh: enhancers of SMN2 splice variant expression. HEK293 SMN2-luciferase splicing reporter, luminescence, 30-36 h. Potency, µM (doses to about 46.1 µM), most hits filed as activators. 210,000 tested, 2.8% active. AID 1458; also: nearly all actives have a fitted effect of over 55% in size
#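 HEK293 cells carry an SMN2 […]–luciferase reporter in which exon 7 inclusion puts luciferase in frame. Cells were plated 10-12 h before compound addition, then incubated 30-36 h at 37C. ONE-Glo luminescence was read; sodium butyrate at 4.5 mM final served as control.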
# NPC1 promoter act: NPC1 promoter activation | Huh7 NPC1 promoter luciferase reporter, 24 h | Potency, µM (doses to about 9.22 µM), usual class: activators | 320,000 tested, 2.4% active; also: nearly all actives have a fitted effect of over 60% in size
#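 Luciferase expression driven by the NPC1 promoter was measured in stably transfected Huh7 cells after a 24 h compound incubation, using a luciferase reagent and a luminescence read.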
# Hits are given with their value; - = inactive; ? = inconclusive; . = no result shown; [ ] = remark or other dose. Compounds with a hit are over-represented: about 9.2% of the library has one in this group of screens. Calls follow the shape of the dose curve; as a rule, active = well fitted curve in the direction sought with a large enough effect; inconclusive = small, poorly fitted or top-dose-only effect, or another doubt; inactive = no such curve, though single readings can be large; an effect the other way counts as inactive or inconclusive.
SMILES,Rab9 prom act,ELG1 DNA repair,ELG1 genotoxic,FLuc counter,SMN2 splice enh,NPC1 promoter act
CCOC(=O)C1=C(O)/C(=C/c2ccc(OCC(=O)O)c(OCC)c2)SC1=Nc1ccccc1,-,-,-,-,-,-
COc1ccccc1C(=O)NNC(=O)c1cccc([N+](=O)[O-])c1,?,?,?,19µM,?,-
c1cnc(N2CCN(c3cnccn3)CC2)nc1,-,-,-,-,-,-
CCOC(=O)Cc1csc(NC(=O)c2ccc3c(c2)OCO3)n1,-,-,-,12µM,?,-
Cn1c(=O)n(C)c2cc(N3CCCCC3)c(NC(=O)c3ccc(C(C)(C)C)cc3)cc21,.,.,.,-,-,.
Nc1ccc[n+](CC(=O)c2ccccc2)c1,-,-,-,-,.,-
CN(Cc1cccnc1)C(=O)c1ccc(Cl)c(NS(=O)(=O)c2ccc(F)cc2)c1,-,-,-,-,.,-
CC1Oc2ccccc2C=C1/C=N/NC(=O)c1ccccc1 (centres undefined),2.5µM,?,?,6µM,14µM,?
COc1cccc(CN2CCC(C(=O)Nc3ccc(-c4cccc(C)c4)cc3)CC2)c1O,-,-,-,-,.,-
CCc1nc(OCc2ccco2)c2sc3nc4c(cc3c2n1)COC(C)(C)C4,-,?,-,-,.,-
Cc1cc(C)n(C(=O)COc2ccccc2[N+](=O)[O-])n1,-,?,-,-,.,-
COc1ccc(C(=O)OC(C)C(=O)Nc2cc(C(F)(F)F)ccc2Cl)c(OC)c1OC (centres undefined),-,21µM,-,-,-,-
COc1cc(-c2nc(-c3ccccc3)c(-c3ccc(Br)cc3)[nH]2)cc(OC)c1O,.,.,.,-,-,.
COc1ccc(/C=C/C(=O)Nc2ccc(OC)nc2)cc1,-,-,-,7.57µM,-,-
Cc1ccc(NC(=O)Nc2cccnc2)cc1NC(=O)Nc1cccnc1,-,8.2µM,-,?,.,-
CN(C)c1ccc(CNc2ccc3c(c2)ncn3C)cc1,-,?,?,?,-,-
O=C(Cc1ccccc1)NNC(=O)Nc1ccc(Cl)c(Cl)c1,-,-,-,-,-,-
CC(=O)Nc1ccc2c(c1)nc(C)n2Cc1ccccc1,-,-,-,-,.,-
CCOc1ccc(-c2cccc(NS(=O)(=O)c3ccc([N+](=O)[O-])cc3)c2)nn1,-,-,-,-,.,-
COc1ccc2c(c1OC)C(=O)N(c1cccc(NC(C)=O)c1)C2,-,?,?,10.7µM,.,-
CC(/C=N/NC(=O)c1cc(C(C)(C)C)[nH]n1)=C\c1ccccc1,-,-,-,?,-,-
C/C(=N\NC(=O)c1ccc2c(c1)OCO2)c1ccc(NC(=O)CCCC(=O)O)cc1,-,-,-,-,.,-
NS(=O)(=O)c1ccc(CCNC(=O)CNCCc2ccc(C(F)(F)F)cc2)cc1,-,21µM,-,-,.,-
Cc1cc2nc(-c3ccccn3)c(-c3ccccn3)nc2cc1C,-,?,?,4.8µM,.,?
CCN(CC)/C(=N\S(=O)(=O)c1ccccc1C)c1ccccc1,-,-,-,-,.,-
SMILES,Rab9 prom act,ELG1 DNA repair,ELG1 genotoxic,FLuc counter,SMN2 splice enh,NPC1 promoter act
CN1CCN(c2ccc(NC(=O)c3ccc(-c4cccc([N+](=O)[O-])c4)o3)cc2)CC1,-,?,-,15µM,-,-
COc1ccc2c(=O)c(-c3ccc(C)cc3)c(-c3ccccc3)oc2c1,.,?,-,.,.,.
CN(c1ccccc1)S(=O)(=O)c1nnc(NC(=O)c2cccs2)s1,.,.,.,1.1µM,.,.
Cc1ccc(NC(=O)Cc2ccc(Cl)cc2)cc1S(=O)(=O)N1CCCCCC1,-,11µM,-,-,.,-
Cc1nn(C(=O)c2cc3sccc3[nH]2)c(C)c1C,?,?,-,3.01µM,?,?
COc1cccc(NC(=O)/C=C/c2ccccc2[N+](=O)[O-])c1,3.98µM,?,?,5.36µM,3.16µM,?
CC(=O)Oc1c(/C=C(\C#N)C(N)=O)[nH]c2ccccc12,-,20.6µM,-,?,-,-
Cc1c(C(=O)Oc2cccc3ccccc23)cnn1-c1ccccc1,?,?,8.91µM,9.53µM,?,-
C/C(=N\NC(=O)c1ccc(CN2CCc3ccccc3C2)cc1)c1ccccc1O,-,3.3µM,-,-,-,-
CCC(C)(C)C1CCC2(CC1)NC(=S)N(c1ccccc1)N2 (centres undefined),-,8.2µM,?,?,.,-
